# Source: PubChem BioAssay (Tox21)
# Unmarked numbers belong to inactive results. Entries that show only a call come without a potency. The source made the active and inactive calls. Calls follow the shape of the full dose curve.
# Biological target: Muscarinic acetylcholine receptor M1 (Homo sapiens) (UniProt P11229)
# Test: Cholinergic receptor muscarinic 1 (CHRM1) small molecule agonists, cell-based qHTS assay (AID 1963589); also: nearly all actives have a fitted effect of over 35% in size
# Settings: CHRM1-CHO cells, agonist mode, calcium flux fluorescence; series mostly up to 76.8 µM
# From the text: National Center for Advancing Translational Sciences [NCATS]
# Division of Preclinical Innovation [DPI]
# U.S. Environmental Protection Agency [EPA]
# National Institutes of Environmental Health Sciences [NIEHS]
# National Toxicology Program [NTP]
# U.S. Food and Drug Administration [FDA]
# The CHRM1 is a muscarinic receptor. This receptor plays a crucial role in learning and memory processes and has long been identified as a promising therapeutic target for the improvement of cognitive decline in Alzheimer's disease (AD). The CHRM1-CHO cell line stably expressing human muscarinic acetylcholine receptor M1 (CHRM1) can be used for screening agonists and antagonists of interactions between CHRM1 and its ligands. The CHRM1-CHO Calcium Flux Assay is a homogeneous fluorescence-based assay for detecting the intracellular calcium level using FDSS kinetic plate reader system.
# CHRM1-CHO cells were dispensed at 1000 cells/3uL/well in 1536-well black-clear bottom plates using a Multidrop Dispenser. After the assay plates were incubated at a 37 C/5% CO2 incubator for 18 h, 3 uL of Dye Loading Buffer was transferred to the assay plate by a Flying Reagent Dispenser. The assay plates were incubated at 37 C for 1h. For agonist mode, 23 nL of compounds dissolved in DMSO, positive controls or DMSO only was transferred to the assay plate by a pin tool. […] Each test compound was measured at 15 concentrations in three independent runs.
# Sequence of Muscarinic acetylcholine receptor M1 (Homo sapiens) (P11229 whole entry, looked up): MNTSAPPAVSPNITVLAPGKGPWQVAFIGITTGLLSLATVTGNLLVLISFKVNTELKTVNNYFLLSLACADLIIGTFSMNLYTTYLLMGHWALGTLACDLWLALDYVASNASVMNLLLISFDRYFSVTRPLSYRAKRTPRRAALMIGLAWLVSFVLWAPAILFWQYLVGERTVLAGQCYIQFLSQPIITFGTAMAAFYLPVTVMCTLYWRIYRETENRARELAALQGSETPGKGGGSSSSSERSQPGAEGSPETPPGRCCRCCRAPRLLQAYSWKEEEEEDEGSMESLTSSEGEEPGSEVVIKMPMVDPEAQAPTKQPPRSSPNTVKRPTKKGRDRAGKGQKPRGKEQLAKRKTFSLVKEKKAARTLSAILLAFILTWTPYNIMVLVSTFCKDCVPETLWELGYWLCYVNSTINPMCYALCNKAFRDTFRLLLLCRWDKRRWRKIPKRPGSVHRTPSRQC
Structure (SMILES),Potency,activation
C/C(=C\C(C)CC(C)CC(C)C)C1CC(=O)OC1=O (stereo not given),inactive,–
CCCCS(=O)(=O)N[C@@H](Cc1ccc(OCCCCC2CCNCC2)cc1)C(=O)O,inactive,–
CCN(CC)C(=O)N1CCN(C)CC1,inactive,–
CCCC1CCCC(=O)O1 (stereo not given),inactive,–
CC(C(=O)O)c1ccc(C(=O)c2ccccc2)s1 (stereo not given),inactive,–
Cn1c(N)c(N=O)c(=O)n(C)c1=O,inactive,–
Cc1cc(O)c(C(C)(C)C)cc1C(C)(C)C,inactive,–
O=C1O[C@@H]2[C@@H](O)[C@H](O)O[C@@H]2[C@H]1O,inactive,–
CN1CCN(N)CC1,inactive,–
c1ccc(CCCc2ccccn2)cc1,inactive,–
CCOC(=O)NNc1ccc(N(CC)CC(C)O)nn1 (stereo not given),inactive,–
Nc1ccccc1S(=O)(=O)c1ccccc1,inactive,–
Cc1cc(Br)ccc1NC(=O)CCl,inactive,–
CCOC(CN1CCN(CC(C)C(=O)c2ccccc2)CC1)c1ccccc1 (stereo not given),–,-0.405% [at 15.8 µM]
OCCCCC(O)CO (stereo not given),inactive,–
CN(C)c1ccc(C(c2ccccc2)c2ccc(N(C)C)cc2)cc1,inactive,–
Nc1ccc(Oc2cccc(Oc3ccc(N)cc3)c2)cc1,inactive,–
CC(=O)Nc1ccc(S(=O)(=O)Nc2cc(C)on2)cc1,inactive,–
N#Cc1cscn1,inactive,–
CCCCC/C=C\CCC=O,inactive,–

Structure (SMILES),Potency,activation
CC(C)(O)C(=O)c1ccccc1,inactive,–
CCO[Si](C)(CCCOCC1CO1)OCC (stereo not given),inactive,–
O=C(O)c1cc(C(=O)O)c(C(=O)O)cc1C(=O)O,inactive,–
COc1ccc2sc(C(=O)Nc3nnn[nH]3)c(OC(C)C)c2c1,inactive,–
Cc1cccc(Oc2ccccc2)c1,inactive,–
O=C1CCCc2c(O)cccc21,inactive,–
CC(=O)Nc1ccc(OCC(O)CNC(C)C)cc1 (stereo not given),inactive,–
Clc1ccnc(Cl)n1,inactive,–
C=CCOc1c(Br)cc(C(C)(C)c2cc(Br)c(OCC=C)c(Br)c2)cc1Br,inactive,–
Cc1ccnc(N)c1,inactive,–
CCCCCCC/C=C/C=O,inactive,–
CC(C)c1ccc2oc3nc(N)c(C(=O)O)cc3c(=O)c2c1,inactive,–
CCN(CC)CCOc1ccccc1C(=O)CCc1ccccc1,inactive,–
CCCCCCCCOCCCN,inactive,–
CC1OCCC1=O (stereo not given),inactive,–
CN(C)CCC=C1c2ccccc2C=Cc2ccccc21,inactive,–
NC(=O)CC[C@@H](N)C(=O)O,inactive,–
OCCCO,inactive,–
CC(C)=CCC/C(C)=C\C#N,inactive,–
CCCCN1C=CN(C)C1,–,4.26% [at 15.8 µM]
